Reference: PubChem BioAssay (EPA / NIEHS)
Records with an inconclusive call do not appear. Calls of active or inactive are those of the source. How the source made its calls: active means hit-call score of the fitted dose curve at least 0.9, where 1 is the maximum; inconclusive means response in the unintended direction; inactive means score below 0.9.

Assays:
[1] = target: Estrogen receptor (Homo sapiens) (UniProt P03372); assay: OT_ER_ERaERa_1440: Odyssey Thera (OT) 24-hour HEK293T Protein-Complementation Assay for Estrogen Receptor-alpha/-alpha Homodimer (AID 2283349);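 further: hits raise fluorescence above DMSO for agonists and antagonists alike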
How it was run: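 Readout is the rise in mean fluorescence from reporter fragment complementation when ERα LBD (aa 310-547) units dimerize in HEK293T cells. Measured 24 h after dosing and analysed as increase over DMSO control.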

[2] = target: Estrogen receptor (Homo sapiens) (UniProt P03372); assay: OT_ER_ERaERa_0480: Odyssey Thera (OT) 8-hour HEK293T Protein-Complementation Assay for Estrogen Receptor-alpha/-alpha Homodimer (AID 2283351);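 further: rise in fluorescence from reassembled reporter fragments on ERα LBD homodimer in nucleus or whole cell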
How it was run: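 Binding reporter in which dimerisation of ERα LBD (aa 310-547) fusions reconstitutes a fluorescent reporter in HEK293T cells. Compounds incubated 8 h; mean fluorescence intensity increase versus DMSO scored.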

[3] = target: Estrogen receptor (Homo sapiens) + Estrogen receptor beta (Homo sapiens) (UniProt P03372+Q92731); assay: OT_ER_ERaERb_0480: Odyssey Thera (OT) 8-hour HEK293T Protein-Complementation Assay for Estrogen Receptor-alpha/-beta Heterodimer (AID 2283352)
How it was run: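 Fluorescence intensity readout from a protein-fragment complementation reporter in HEK293T; ER-alpha/ER-beta LBD heterodimer. Dosing 8 h. Gain-of-signal fit relative to DMSO negative control; laser scanning cytometry of whole-well cell population.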

[4] = target: Androgen Receptor/SRC-1 Co-activator, AR (gene 367) (UniProt P10275); assay: OT_AR_ARSRC1_0960: Odyssey Thera (OT) 16-hour HEK293T Protein-Complementation Assay for Androgen Receptor/SRC-1 Co-activator (AID 2283353);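 further: actives raise the signal above DMSO so potency reflects increased AR and SRC-1 complex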
How it was run: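 Interaction of AR with SRC-1 was followed by YFP fragment complementation in HEK293T cells after 16 h of dosing. Gain of nuclear-over-cytoplasmic 488 nm fluorescence against DMSO controls defined activity.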

[5] = target: Estrogen receptor (Homo sapiens) (UniProt P03372); assay: NVS_NR_hER: NovaScreen (NVS) Nuclear Receptor Binding Assay for human Estrogen Receptor (ER) (AID 2283348)
How it was run: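 Cell-free radioligand binding with protein extracted from MCF7 cells; scintillation counting 18 hours after dosing. Loss of signal versus DMSO baseline read as displacement; primary single-concentration screen at 25 uM in duplicate, actives retested in concentration series.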

[6] = target: Bile acid receptor (Homo sapiens) (UniProt Q96RI1); assay: NVS_NR_hFXR_Antagonist: NovaScreen (NVS) Nuclear Receptor Binding Assay for human Farnesoid X Receptor Antagonism (FXR) (AID 2283350)
How it was run: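 Cell-free TR-FRET ligand-binding read-out on human FXR (NR1H4) in antagonist mode, measured 1 h after dosing. Primary screen in duplicate at 25 uM, actives retested in concentration series; signal loss scored versus DMSO.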

Chain of Estrogen receptor (Homo sapiens) + Estrogen receptor beta (Homo sapiens) (P03372 whole entry, looked up, the tested form may be a part): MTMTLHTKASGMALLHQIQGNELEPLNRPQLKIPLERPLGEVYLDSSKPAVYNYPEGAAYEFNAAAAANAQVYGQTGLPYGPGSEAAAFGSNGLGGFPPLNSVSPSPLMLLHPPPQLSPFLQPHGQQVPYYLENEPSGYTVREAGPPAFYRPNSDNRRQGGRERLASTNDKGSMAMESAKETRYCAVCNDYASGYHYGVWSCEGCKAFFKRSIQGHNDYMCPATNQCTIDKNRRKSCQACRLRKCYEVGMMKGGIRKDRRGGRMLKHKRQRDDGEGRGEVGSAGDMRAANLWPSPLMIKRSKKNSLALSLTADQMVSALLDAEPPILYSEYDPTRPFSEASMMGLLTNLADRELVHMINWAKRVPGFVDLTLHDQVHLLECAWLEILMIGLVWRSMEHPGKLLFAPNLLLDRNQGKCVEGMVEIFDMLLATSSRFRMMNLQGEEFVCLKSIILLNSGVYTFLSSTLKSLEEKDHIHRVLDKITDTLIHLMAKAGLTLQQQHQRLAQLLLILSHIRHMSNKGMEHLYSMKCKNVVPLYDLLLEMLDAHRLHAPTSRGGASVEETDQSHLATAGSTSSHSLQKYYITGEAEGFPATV
Chain of Estrogen receptor (Homo sapiens) + Estrogen receptor beta (Homo sapiens) (Q92731 whole entry, looked up, the tested form may be a part): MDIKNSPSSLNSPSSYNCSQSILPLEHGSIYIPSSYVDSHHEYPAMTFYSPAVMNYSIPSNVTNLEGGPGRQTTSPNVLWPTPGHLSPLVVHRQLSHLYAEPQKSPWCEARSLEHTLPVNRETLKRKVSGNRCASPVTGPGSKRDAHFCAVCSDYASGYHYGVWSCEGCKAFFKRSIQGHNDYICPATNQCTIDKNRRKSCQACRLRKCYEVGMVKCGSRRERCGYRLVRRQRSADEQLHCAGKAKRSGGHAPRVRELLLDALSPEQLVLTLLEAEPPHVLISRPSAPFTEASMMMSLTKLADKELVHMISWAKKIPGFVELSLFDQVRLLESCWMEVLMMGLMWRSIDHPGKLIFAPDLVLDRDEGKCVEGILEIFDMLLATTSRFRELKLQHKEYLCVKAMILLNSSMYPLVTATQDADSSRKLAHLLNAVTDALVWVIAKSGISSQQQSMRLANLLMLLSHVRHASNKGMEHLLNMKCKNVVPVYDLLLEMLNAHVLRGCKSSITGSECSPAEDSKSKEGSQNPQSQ
Chain of Estrogen receptor (Homo sapiens) (P03372 whole entry, looked up, the tested form may be a part): as the sequence (P03372 whole entry, looked up, the tested form may be a part) above
Chain of Androgen Receptor/SRC-1 Co-activator, AR (gene 367) (P10275 whole entry, looked up, the tested form may be a part): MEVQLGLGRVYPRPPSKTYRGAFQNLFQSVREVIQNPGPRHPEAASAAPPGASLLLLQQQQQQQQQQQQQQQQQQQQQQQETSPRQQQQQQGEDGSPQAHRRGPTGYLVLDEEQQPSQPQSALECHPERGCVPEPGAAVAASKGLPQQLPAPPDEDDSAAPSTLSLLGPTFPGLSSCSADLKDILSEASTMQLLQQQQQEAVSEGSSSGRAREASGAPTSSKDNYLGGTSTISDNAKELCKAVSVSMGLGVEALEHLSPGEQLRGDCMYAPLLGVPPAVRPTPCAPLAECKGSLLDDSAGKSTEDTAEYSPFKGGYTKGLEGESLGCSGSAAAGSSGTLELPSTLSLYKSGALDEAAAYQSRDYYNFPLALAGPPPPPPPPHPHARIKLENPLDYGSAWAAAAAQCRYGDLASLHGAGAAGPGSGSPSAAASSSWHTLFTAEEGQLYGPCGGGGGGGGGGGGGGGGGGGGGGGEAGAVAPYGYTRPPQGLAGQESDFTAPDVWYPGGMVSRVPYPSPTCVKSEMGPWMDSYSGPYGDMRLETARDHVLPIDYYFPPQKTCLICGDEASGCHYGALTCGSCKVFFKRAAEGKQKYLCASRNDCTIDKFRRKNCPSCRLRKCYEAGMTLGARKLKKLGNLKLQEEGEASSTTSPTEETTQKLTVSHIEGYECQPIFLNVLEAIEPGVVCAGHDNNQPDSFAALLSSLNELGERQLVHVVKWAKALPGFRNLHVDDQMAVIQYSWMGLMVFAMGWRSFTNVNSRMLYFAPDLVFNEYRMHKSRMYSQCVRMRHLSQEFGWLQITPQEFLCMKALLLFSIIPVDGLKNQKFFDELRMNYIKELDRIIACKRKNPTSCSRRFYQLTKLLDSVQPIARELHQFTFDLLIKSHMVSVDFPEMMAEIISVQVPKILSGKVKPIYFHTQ
Chain of Bile acid receptor (Homo sapiens) (Q96RI1 whole entry, looked up): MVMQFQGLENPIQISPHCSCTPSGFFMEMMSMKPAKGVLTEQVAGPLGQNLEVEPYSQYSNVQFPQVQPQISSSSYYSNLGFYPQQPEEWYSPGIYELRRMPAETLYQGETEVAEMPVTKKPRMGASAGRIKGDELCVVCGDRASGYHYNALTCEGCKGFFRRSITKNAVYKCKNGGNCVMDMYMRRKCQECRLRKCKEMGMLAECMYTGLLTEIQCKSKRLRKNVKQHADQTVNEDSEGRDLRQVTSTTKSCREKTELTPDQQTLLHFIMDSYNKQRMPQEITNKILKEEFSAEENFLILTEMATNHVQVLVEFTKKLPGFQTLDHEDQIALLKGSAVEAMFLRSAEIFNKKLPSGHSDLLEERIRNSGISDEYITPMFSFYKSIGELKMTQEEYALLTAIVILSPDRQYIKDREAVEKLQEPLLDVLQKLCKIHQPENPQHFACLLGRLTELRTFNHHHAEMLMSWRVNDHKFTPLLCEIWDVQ

What does the source list for `CCCCCCCCCCO`?
outcome [1]: inactive; outcome [2]: inactive; outcome [3]: inactive

What does the source list for `CCCCCCCCCCCCCO`?
outcome [1]: inactive; outcome [2]: inactive; outcome [3]: inactive

What does the source list for `Cc1cccc(C)c1O`?
outcome [1]: inactive; outcome [2]: inactive; outcome [3]: inactive; outcome [4]: inactive

How did the outcome [1] turn out when `CC(CO)OC(C)CO` (centres undefined) (tested in a mixture with another compound) was run?
The outcome was “inactive”.

And the outcome [2]?
The outcome was “inactive”.

How did the outcome [1] turn out when `O=c1[nH]cc(F)c(=O)[nH]1` was run?
Its outcome is “inactive”.

What about the outcome [2] of the same compound?
The outcome was “inactive”.

What about the outcome [3] of the same compound?
Its outcome is “inactive”.

What does the source list for `Cc1cc(=O)[nH]c(=S)[nH]1`?
outcome [1]: inactive; outcome [2]: inactive

How did the outcome [5] turn out when `COc1ccc2c(c1)c(CC(=O)O)c(C)n2C(=O)c1ccc(Cl)cc1` was run?
The outcome was “inactive”.

What about the outcome [1] of the same compound?
The outcome was “inactive”.

What about the outcome [4] of the same compound?
The outcome was “inactive”.

Which results are given for `Cc1oc(-c2ccccc2)nc1CCOc1cccc2c1ccn2CCC(=O)O`?
outcome [5]: inactive; outcome [2]: inactive; outcome [3]: inactive

With `Cc1cccc(Nc2cc(Cl)nc(SCC(=O)O)n2)c1C` as the compound, how does the outcome [5] read?
Its outcome is “inactive”.

And the outcome [1]?
The outcome was “inactive”.

And the outcome [2]?
Its outcome is “inactive”.

What about the outcome [4] of the same compound?
The outcome was “inactive”.

How did the outcome [5] turn out when `CC1=C(/C=C/C(C)=C/C=C/C(C)=C/CO)C(C)(C)CCC1` was run?
The outcome was “inactive”.

What about the outcome [2] of the same compound?
The outcome was “inactive”.

What about the outcome [3] of the same compound?
The outcome was “inactive”.

For `COCCOC[C@H](CC1(C(=O)NC2CCC(C(=O)O)CC2)CCCC1)C(=O)Oc1ccc2c(c1)CCC2` (some centres undefined), which outcome [1] is on record?
The outcome was “inactive”.

What about the outcome [2] of the same compound?
The outcome was “inactive”.

And the outcome [4]?
Its outcome is “inactive”.

For `CCCCCC(=O)O`, which outcome [1] is on record?
The outcome was “inactive”.

And the outcome [2]?
Its outcome is “inactive”.

And the outcome [3]?
Its outcome is “inactive”.

And the outcome [4]?
Its outcome is “inactive”.

With `O=C(N[C@@H](Cc1ccccc1)[C@@H](O)C(=O)N1C[C@@H](O)[C@@H](O)C1)c1cc2cc(Cl)ccc2[nH]1` as the compound, how does the outcome [1] read?
Its outcome is “inactive”.

What about the outcome [2] of the same compound?
Its outcome is “inactive”.

What about the outcome [3] of the same compound?
Its outcome is “inactive”.

For `O=C(O)Cc1ccccc1Nc1c(Cl)cccc1Cl`, which outcome [5] is on record?
Its outcome is “inactive”.

And the outcome [3]?
Its outcome is “inactive”.

`CCCCOC(=O)CCCCCCCCC(=O)OCCCC` was tested. Which outcome [1] did it give?
The outcome was “inactive”.

And the outcome [2]?
The outcome was “inactive”.

What about the outcome [3] of the same compound?
Its outcome is “inactive”.

`C[Si]1(C)O[Si](C)(C)O[Si](C)(C)O[Si](C)(C)O1` was tested. Which outcome [5] did it give?
The outcome was “inactive”.

And the outcome [1]?
The outcome was “inactive”.

And the outcome [2]?
Its outcome is “inactive”.

And the outcome [3]?
The outcome was “inactive”.

With `NCC1(Cc2noc(=O)[nH]2)CCCCC1` as the compound, how does the outcome [1] read?
Its outcome is “inactive”.

What about the outcome [2] of the same compound?
Its outcome is “inactive”.

And the outcome [3]?
The outcome was “inactive”.

How did the outcome [1] turn out when `C1CCC(SSC2CCCCC2)CC1` was run?
Its outcome is “inactive”.

And the outcome [2]?
Its outcome is “inactive”.

What about the AC50 [3] of the same compound?
Its AC50 is 50 µM (active).

How did the outcome [1] turn out when `CC1(C)CC(N=C=O)CC(C)(CN=C=O)C1` (centres undefined) was run?
Its outcome is “inactive”.

And the outcome [2]?
Its outcome is “inactive”.

For `CCCCCCC(=O)OCC`, which outcome [5] is on record?
The outcome was “inactive”.

And the outcome [2]?
Its outcome is “inactive”.

What about the outcome [3] of the same compound?
Its outcome is “inactive”.

What does the source list for `Nc1ccc(S(=O)(=O)c2ccc(N)cc2)cc1`?
outcome [1]: inactive; outcome [2]: inactive

Which results are given for `CNC(=O)[C@H]1O[C@@H](n2cnc3c(NCc4cc(Cl)ccc4OCc4cc(C)no4)ncnc32)[C@H](O)[C@@H]1N`?
AC50 [1]: 11.9 µM (active); outcome [2]: inactive; outcome [3]: inactive; outcome [4]: inactive

How did the outcome [5] turn out when `CC(C)(C)c1cc(O)c(C(C)(C)C)cc1O` was run?
Its outcome is “inactive”.

And the outcome [2]?
Its outcome is “inactive”.

And the outcome [3]?
Its outcome is “inactive”.

What about the AC50 [4] of the same compound?
The AC50 was 50 µM (active).

Which results are given for `Oc1ccc2c(c1)OC[C@@H](N1CCC(O)(c3ccc(F)cc3)CC1)[C@H]2O`?
outcome [5]: inactive; outcome [2]: inactive; outcome [3]: inactive

`CCCCCCOCCO` was tested. Which outcome [2] did it give?
The outcome was “inactive”.

And the outcome [3]?
Its outcome is “inactive”.

For `CN1CCCC1=O`, which outcome [1] is on record?
Its outcome is “inactive”.

What about the outcome [3] of the same compound?
The outcome was “inactive”.

`CC(C)c1ccc(C(=O)N=C(N)N)cc1S(C)(=O)=O` was tested. Which outcome [3] did it give?
Its outcome is “inactive”.

How did the outcome [2] turn out when `Oc1ccc2ccccc2c1N=Nc1ccccc1` was run?
The outcome was “inactive”.

`COc1cc(S(=O)(=O)O)c(C)cc1N=Nc1c(O)ccc2cc(S(=O)(=O)O)ccc12` was tested. Which outcome [2] did it give?
The outcome was “inactive”.

For `Clc1cc(Cl)c(Cl)cc1Cl`, which outcome [2] is on record?
Its outcome is “inactive”.

Which results are given for `CCCCCCCC=O`?
outcome [2]: inactive; outcome [3]: inactive

Which results are given for `O=C(O)CCCCC(=O)O`?
outcome [2]: inactive; outcome [3]: inactive

For `CC(=O)OCCOCCOCCOC(C)=O`, which outcome [2] is on record?
The outcome was “inactive”.

And the outcome [3]?
Its outcome is “inactive”.

Which results are given for `Cc1ccc(C)c(C)c1`?
outcome [2]: inactive; outcome [3]: inactive; outcome [4]: inactive

`Nc1ccccc1N` was tested. Which outcome [2] did it give?
The outcome was “inactive”.

`FC(F)(F)C(F)(F)C(F)(F)C(F)(F)C(F)(F)C(F)(F)CCI` was tested. Which outcome [2] did it give?
The outcome was “inactive”.

For `Nc1nc(N)c2nc(CNc3ccc(C(=O)N[C@@H](CCC(=O)O)C(=O)O)cc3)cnc2n1`, which outcome [2] is on record?
Its outcome is “inactive”.

And the outcome [3]?
Its outcome is “inactive”.

With `Cc1ccc2ncccc2c1` as the compound, how does the outcome [2] read?
Its outcome is “inactive”.

Which outcome [2] does the source give for `Cc1nc(C)nc(N2C[C@@H](C)N(c3ccnc([C@@H](C)O)n3)[C@@H](C)C2)n1` here?
Its outcome is “inactive”.

How did the outcome [3] turn out when `COCCOCCOC` was run?
The outcome was “inactive”.

And the outcome [4]?
The outcome was “inactive”.

For `NCCO`, which outcome [2] is on record?
Its outcome is “inactive”.

`Cc1c(C(=O)O)c(O)cc2c1C(=O)c1c(O)c([C@@H]3O[C@H](CO)[C@@H](O)[C@H](O)[C@H]3O)c(O)c(O)c1C2=O` was tested. Which outcome [2] did it give?
Its outcome is “inactive”.

What about the outcome [3] of the same compound?
The outcome was “inactive”.

`Cc1ccc(N(C)C)cc1` was tested. Which outcome [1] did it give?
The outcome was “inactive”.

What about the outcome [2] of the same compound?
Its outcome is “inactive”.

And the outcome [4]?
The outcome was “inactive”.

Which results are given for `CN[C@H]1CC[C@@H](c2ccc(Cl)c(Cl)c2)c2ccc(S(N)(=O)=O)cc21`?
outcome [2]: inactive; AC50 [4]: 17.4 µM (active)

`CC1(C)NC(=O)NC1=O` was tested. Which outcome [2] did it give?
The outcome was “inactive”.

For `CC(=O)Oc1ccccc1C(=O)O`, which outcome [2] is on record?
The outcome was “inactive”.

And the outcome [3]?
Its outcome is “inactive”.

And the outcome [4]?
Its outcome is “inactive”.

How did the outcome [2] turn out when `NS(=O)(=O)c1cc2c(cc1Cl)NCNS2(=O)=O` was run?
The outcome was “inactive”.

And the outcome [3]?
Its outcome is “inactive”.

With `Cc1ccc(Cl)cc1` as the compound, how does the outcome [6] read?
Its outcome is “inactive”.

What about the outcome [2] of the same compound?
Its outcome is “inactive”.

With `COc1ccc(C)cc1N` as the compound, how does the outcome [2] read?
The outcome was “inactive”.

What about the outcome [4] of the same compound?
The outcome was “inactive”.

`Cc1ccc(C)c(O)c1C` was tested. Which outcome [2] did it give?
Its outcome is “inactive”.

And the outcome [4]?
Its outcome is “inactive”.

Which results are given for `Cc1ccccc1Cl`?
outcome [2]: inactive; outcome [4]: inactive

For `c1cc(-c2ccncc2)ccn1`, which outcome [2] is on record?
Its outcome is “inactive”.

`Cc1cccc([N+](=O)[O-])c1C` was tested. Which outcome [2] did it give?
The outcome was “inactive”.

And the outcome [3]?
The outcome was “inactive”.

And the outcome [4]?
The outcome was “inactive”.
